Several values for one entry are separate records, joined by “and”; a condition that tells them apart may be missing. Equal values may be shown once. Hit rate of the full screen: of about 16,000 compounds, about 2,600 (16%) were called active. Roughly 20% stayed inconclusive and do not appear here. Calls come from the whole dose curve; as a rule, active = well fitted curve in the direction sought with a large enough effect; inconclusive = small, poorly fitted or top-dose-only effect, or effect the other way; inactive = no such curve, though single readings can be large or run the other way. Only a sample is shown. Some structures have more than one record in an assay (separate samples or runs), and their calls can disagree.
% is set by controls: 0 for no effect and ±100 for the full control effect.

Chain of Cytochrome P450 2D6 (Homo sapiens) (P10635 whole entry, looked up): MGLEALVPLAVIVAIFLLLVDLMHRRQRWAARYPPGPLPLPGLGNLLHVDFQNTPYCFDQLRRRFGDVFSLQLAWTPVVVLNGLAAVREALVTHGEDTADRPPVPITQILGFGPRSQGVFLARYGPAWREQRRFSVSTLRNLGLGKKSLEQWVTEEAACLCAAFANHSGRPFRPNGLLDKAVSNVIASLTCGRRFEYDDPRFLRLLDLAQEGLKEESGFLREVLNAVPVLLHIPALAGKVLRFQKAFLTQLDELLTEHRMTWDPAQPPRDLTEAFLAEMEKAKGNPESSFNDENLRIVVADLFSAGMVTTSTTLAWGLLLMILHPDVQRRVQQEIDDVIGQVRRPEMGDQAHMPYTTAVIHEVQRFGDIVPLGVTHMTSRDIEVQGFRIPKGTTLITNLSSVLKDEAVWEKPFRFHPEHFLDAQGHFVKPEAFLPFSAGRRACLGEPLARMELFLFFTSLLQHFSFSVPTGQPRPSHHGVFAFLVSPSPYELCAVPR

The test has as its target Cytochrome P450 2D6 (Homo sapiens) (UniProt P10635). Put plainly: Cytochrome panel assay with activity outcomes. The settings on record: recombinant CYP, pro-luciferin dealkylation, luminescence, p450-cyp2d6; series mostly up to 57.1 µM; activity, negative = inhibition: at the top concentration.
Take `COC(=O)c1ccccc1N/C=C1\CCc2c(c(C)nn2-c2ccccn2)C1=O`: the “activity, negative = inhibition” value was 2.73% (inactive).
For `Cc1cc(C)c2cc(C#N)c(NCCOC(=O)c3ccccc3C)nc2c1`, the “activity, negative = inhibition” value was 6.66% (inactive).
As for `O=C(O)[C@@H](S)[C@H](S)C(=O)O`, the activity, negative = inhibition is -4.31% [at 11.4 µM] (inactive).
Still for that read-out and setting: under `CCN(CC)C(=O)CSc1nnc(-c2ccco2)n1N` stands -28.2% (inactive); under `Cc1c(Nc2cc(N3CCCC(C)C3)c3nonc3c2[N+](=O)[O-])c(=O)n(-c2ccccc2)n1C` (stereo not given), 1.82% (inactive); under `CCOC(=O)N1CCN(S(=O)(=O)c2ccc(C(=O)Nc3ccc(F)cc3F)cc2)CC1`, -9.02% (inactive).
On to `CCn1c(C)cc(/C=C2\NC(=O)N(Cc3ccc(Cl)cc3)C2=O)c1C`, for which the “activity, negative = inhibition” value is 4.67% (inactive).
Take `Cc1ccc(NC(=O)N/C=C/c2ccc(Cl)cc2)cc1`: the “activity, negative = inhibition” value was 8.55% (inactive).
Take `CN1C(C(=O)Nc2ccccn2)=C(O)c2ccccc2S1(=O)=O`: the half-maximal activity concentration (AC50) result was “inactive and 25.1 µM (active)”.
As to `O=S(=O)(c1ccccc1)N1CCC2(CCCN(Cc3ccncc3)C2)CC1`, the AC50 is 1 µM (active).
For `COc1ccccc1CNc1ccnc(-c2ccoc2)n1`, the AC50 is 15.8 µM (active).
`COC(=O)c1cc(C(=O)c2ccc(Cl)cc2Cl)cn1C`: the “activity, negative = inhibition” value is 9.82% (inactive).
Turning to `O=C1CSC(c2ccccn2)N1c1ccc(Cl)c(Cl)c1` (stereo not given), the “activity, negative = inhibition” value is -11.2% (inactive).
The same measure, in the same setting: under `O=C(N/N=C/c1cccc(OC2CSC2)c1)c1ccccc1O` stands -21.8% (inactive); under `O=C(O)[C@@H](O)[C@@H](O)[C@@H](O)[C@@H](O)c1nc2ccccc2s1`, -1.94% [at 11.4 µM] (inactive).
Regarding `Cc1cc2nc3[nH]c4c(Cl)cc(Cl)cc4c3nc2cc1C`, the “activity, negative = inhibition” value was 4.24% [at 11.4 µM] (inactive).
On the same count and under the same terms, under `Cc1c(Cl)cccc1NC(=O)C[C@H]1Sc2ccccc2NC1=O` stands -12% [at 11.4 µM] (inactive).
On the same count and under the same terms, in the case of `COc1ccccc1OCc1ccc(C(=O)N(C)C)o1` it was -26.7% (inactive).
With `Cc1c(NC(=O)C23CC4CC(CC(C)(C4)C2)C3)c(=O)n(-c2ccccc2)n1C`, the AC50 entry was “inactive”.
On the same count and under the same terms, in the case of `Clc1ccc([C@H](Cn2ccnc2)OCc2csc3c(Cl)cccc23)c(Cl)c1` it was 5.01 µM (active).
In the case of `Cc1cc(NC(=O)CSc2nc3ccccc3c(=O)n2CCCC(=O)NCc2ccco2)n[nH]1`, the AC50 is 15.8 µM (active).
As to `Clc1ccc(-c2nnc(-c3ccccc3)c(N3CCSCC3)n2)cc1`, the “activity, negative = inhibition” value was -13% (inactive).
As for `CCCc1nnc(SCC(=O)N2CCCCC2)n1CCCOC`, the “activity, negative = inhibition” value was 7.22% (inactive).
On to `CCCS(=O)(=O)N1CCCC(C(=O)NCC2CCCO2)C1` (stereo not given), for which the “activity, negative = inhibition” value is -2.53% (inactive).
On the same count and under the same terms, under `C[C@H](C[C@H](N)C(=O)O)C(=O)O` stands 12.6% (inactive).
On to `Cc1c(NCc2cc(Cl)ccc2O)c(=O)n(-c2ccccc2)n1C`, for which the AC50 is 6.31 µM (active).
Regarding `O=C(NCCOC(=O)c1ccc(C(=O)OCCNC(=O)c2cccnc2)s1)c1cccnc1`, the “activity, negative = inhibition” value was -19.5% (inactive).
Take `Cc1cccc(C)c1NC(=O)C(NC=O)c1ccccc1Cl` (stereo not given): the “activity, negative = inhibition” value is -25.5% (inactive).
On to `O[C@H](CCCN1CCN(c2ncc(F)cn2)CC1)c1ccc(F)cc1`, for which the “activity, negative = inhibition” value is -2.23% (inactive).
Same read-out and setting: under `C=C(C)C1CC=C(C)/C(=N/NC(=O)c2ccc(NC(=O)c3cccc(C)c3)cc2)C1` (stereo not given) stands -15.3% (inactive); under `Cc1ccc([N+](=O)[O-])cc1N=C(c1cccc([N+](=O)[O-])c1)N1CCOCC1`, -24.8% (inactive); under `COc1ccc(S(=O)(=O)N2CCC(NC(=O)Nc3ccc(C)cc3)CC2)cc1`, -8.72% (inactive).
On the same count and under the same terms, under `CCOC(=O)Cc1csc(NC(=O)c2ccc(S(=O)(=O)N3CCCCC3)cc2)n1` stands 1.88% (inactive).
On to `CCOc1cc2[nH]c(=S)n(CCCC(=O)NCc3ccco3)c(=O)c2cc1OCC`, for which the “activity, negative = inhibition” value was 18.8% (inactive).
In the case of `CN1CCN(CCCNC(=O)c2ccc(CSCc3cccc(Cl)c3)o2)CC1`, the AC50 was 10 µM (active).
`CN(C)c1ccc(-c2cncnc2NCCc2cnc[nH]2)cc1`: the AC50 was 5.01 µM (active).
As to `Cc1nn(C(=O)c2ccco2)c(C)c1Sc1ccc(Br)cc1`, the “activity, negative = inhibition” value was -13.8% (inactive).
The same measure, in the same setting: under `O=C(CSCc1c(F)cccc1Cl)NCC1CCCO1` (stereo not given) stands -8.79% (inactive); under `CN(C)c1ncc2nc(-c3cc(F)cc(F)c3)c(=O)n(CCc3ccccc3)c2n1`, -8.92% (inactive).
With `CCOC(=O)C1=C(C)NC2=C(C(=O)C(C(=O)OCC)C(c3ccc(OC)cc3)C2)C1c1ccccn1` (stereo not given), the “activity, negative = inhibition” value is -8.45% (inactive).
As for `CCc1ccc(OCC(=O)NC(=S)Nc2ccc(C)cc2C)c(Br)c1`, the “activity, negative = inhibition” value is 3.53% (inactive).
As to `O=C(NCCc1cccs1)C1CC(c2c(Cl)cccc2Cl)=NO1` (stereo not given), the AC50 – broadly, the concentration giving half of the maximal activity seen – is 5.01 µM (active).
`CCCc1cc(=O)oc2cc(OCc3cc(OC)c(OC)c(OC)c3)c(Cl)cc12`: the “activity, negative = inhibition” value is -0.725% (inactive).
Regarding `CCOC(=O)C1=C[C@@]2(CC)CCCN3CCc4c(n1c1ccccc41)[C@H]32`, the AC50 was 6.31 µM (active) and inactive.
Take `O=c1c(-c2ccc(F)cc2)nc2cnc(N3CCNCC3)nc2n1-c1ccccc1`: the “activity, negative = inhibition” value is -8.75% (inactive).
On the same count and under the same terms, in the case of `O=S(=O)(O)c1ccc2c(N=Nc3cccc4ccccc34)c(O)c(S(=O)(=O)O)cc2c1` it was 5.03% [at 11.4 µM] (inactive); in that of `C[C@@H](c1ccccc1)N1C(=O)[C@H]2[C@H]3[C@H](O)[C@H](O)C/C(=N/OCc4ccccc4)[C@H]3CC[C@@H]2C1=O`, 6.68% [at 11.4 µM] (inactive).
On to `CC(=O)Nc1c(C(=O)N2CCOCC2)cnn1-c1ccc(C)c(C)c1`, for which the “activity, negative = inhibition” value was 5.39% (inactive).
As for `CSc1ccc2c(c1)N(CCCN(C)C)c1ccccc1S2`, the AC50 is 0.501 µM (active).
As to `O=C(Nc1ccccc1C(=O)O)c1ccc2ccccc2n1`, the “activity, negative = inhibition” value was 18.1% (inactive).

The values above are taken from PubChem BioAssay AID1851 (National Center for Advancing Translational Sciences (NCATS), 2009).
